Experimental data from PMC12529666, “Dysregulation of AGO2-miRNA dynamics underlies the AGO2-associated Lessel–Kreienkamp syndrome”.

Key:
Experiment in all cases: RNA Bind-n-Seq (nitrocellulose filter binding and sequencing); miR-122 guide loaded in AGO2; 60 min incubation; 30 mM Tris pH 8.0, 100 mM potassium acetate, 2 mM magnesium acetate, 0.5 mM TCEP, 0.005% NP-40, 0.01 mg/ml yeast tRNA; 3 nM AGO2-miR-122, 100 nM RNA library; 60; high values mean tight binding
Conditions in all cases: protein: recombinant; tags: His6 (N-terminal, pFastBac HTA)
[1] = target: AGO2 L192P (Homo sapiens, UniProt Q9UKV8 1-859, L192P;S387D;S824A;S828D;S831D;S834A)
Outline: (§1)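 Fold enrichment is each target's read fraction divided by its read fraction in the input library. Sf9 insect cells expressed His-tagged AGO2 from baculovirus; the protein was loaded with a synthetic guide RNA and purified by Ni-NTA and a biotinylated capture oligo. The bound RNA was extracted, reverse-transcribed, barcode-amplified and sequenced on Illumina.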

[2] = target: AGO2 A367P (Homo sapiens, UniProt Q9UKV8 1-859, A367P;S387D;S824A;S828D;S831D;S834A)
Outline: as §1

[3] = target: AGO2 T357M (Homo sapiens, UniProt Q9UKV8 1-859, T357M;S387D;S824A;S828D;S831D;S834A)
Outline: as §1

[4] = target: AGO2 F182del (Homo sapiens, UniProt Q9UKV8 1-859, S387D;S824A;S828D;S831D;S834A;del182-182)
Outline: as §1

AGO2 L192P, sequence (Q9UKV8 whole entry L192P/S387D/S824A/S828D/S831D/S834A): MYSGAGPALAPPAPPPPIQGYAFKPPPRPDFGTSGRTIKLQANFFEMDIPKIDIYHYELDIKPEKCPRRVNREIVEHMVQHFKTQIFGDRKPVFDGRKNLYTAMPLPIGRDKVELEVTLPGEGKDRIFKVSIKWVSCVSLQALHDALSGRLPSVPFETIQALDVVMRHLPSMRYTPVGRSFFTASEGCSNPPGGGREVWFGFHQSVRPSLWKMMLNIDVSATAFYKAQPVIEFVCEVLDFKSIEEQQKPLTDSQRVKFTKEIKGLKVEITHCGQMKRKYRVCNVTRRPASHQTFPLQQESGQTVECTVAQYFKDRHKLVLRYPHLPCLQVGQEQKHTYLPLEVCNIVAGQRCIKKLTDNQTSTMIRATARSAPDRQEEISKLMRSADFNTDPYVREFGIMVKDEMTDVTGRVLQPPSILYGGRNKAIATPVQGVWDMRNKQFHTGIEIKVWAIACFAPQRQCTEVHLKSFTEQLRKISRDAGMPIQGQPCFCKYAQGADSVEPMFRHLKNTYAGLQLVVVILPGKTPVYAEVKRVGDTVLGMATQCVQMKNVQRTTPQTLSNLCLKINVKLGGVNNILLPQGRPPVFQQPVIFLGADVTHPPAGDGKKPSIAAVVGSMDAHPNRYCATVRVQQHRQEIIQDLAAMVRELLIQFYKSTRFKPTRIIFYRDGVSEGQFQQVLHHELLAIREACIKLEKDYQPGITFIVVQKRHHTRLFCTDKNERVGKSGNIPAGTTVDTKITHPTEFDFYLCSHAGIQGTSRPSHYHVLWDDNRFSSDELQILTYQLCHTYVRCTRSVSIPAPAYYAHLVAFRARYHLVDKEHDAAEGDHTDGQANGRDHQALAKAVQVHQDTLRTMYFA
AGO2 A367P, sequence (Q9UKV8 whole entry A367P/S387D/S824A/S828D/S831D/S834A): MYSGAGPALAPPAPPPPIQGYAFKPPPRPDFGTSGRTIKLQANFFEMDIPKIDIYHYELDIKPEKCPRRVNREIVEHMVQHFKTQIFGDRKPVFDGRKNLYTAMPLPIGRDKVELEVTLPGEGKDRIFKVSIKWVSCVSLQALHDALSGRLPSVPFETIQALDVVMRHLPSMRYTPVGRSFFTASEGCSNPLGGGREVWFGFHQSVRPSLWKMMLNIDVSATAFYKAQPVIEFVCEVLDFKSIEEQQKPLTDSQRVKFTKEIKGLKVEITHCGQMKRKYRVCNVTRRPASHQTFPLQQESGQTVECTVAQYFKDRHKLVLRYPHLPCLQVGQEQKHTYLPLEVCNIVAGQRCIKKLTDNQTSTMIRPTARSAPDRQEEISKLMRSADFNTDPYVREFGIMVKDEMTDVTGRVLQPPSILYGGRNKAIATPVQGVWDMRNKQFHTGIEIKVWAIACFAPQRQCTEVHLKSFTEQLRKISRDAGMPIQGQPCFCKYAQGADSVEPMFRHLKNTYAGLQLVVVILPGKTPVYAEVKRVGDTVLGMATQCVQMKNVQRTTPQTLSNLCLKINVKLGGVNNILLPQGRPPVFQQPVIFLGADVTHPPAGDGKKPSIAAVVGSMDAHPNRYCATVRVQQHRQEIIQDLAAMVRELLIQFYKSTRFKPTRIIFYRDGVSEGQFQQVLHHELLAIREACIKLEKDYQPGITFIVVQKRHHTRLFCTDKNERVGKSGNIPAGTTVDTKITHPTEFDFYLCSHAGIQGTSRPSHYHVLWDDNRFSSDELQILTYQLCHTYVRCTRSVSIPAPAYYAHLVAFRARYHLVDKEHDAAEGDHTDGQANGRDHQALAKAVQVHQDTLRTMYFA
AGO2 T357M, sequence (Q9UKV8 whole entry T357M/S387D/S824A/S828D/S831D/S834A): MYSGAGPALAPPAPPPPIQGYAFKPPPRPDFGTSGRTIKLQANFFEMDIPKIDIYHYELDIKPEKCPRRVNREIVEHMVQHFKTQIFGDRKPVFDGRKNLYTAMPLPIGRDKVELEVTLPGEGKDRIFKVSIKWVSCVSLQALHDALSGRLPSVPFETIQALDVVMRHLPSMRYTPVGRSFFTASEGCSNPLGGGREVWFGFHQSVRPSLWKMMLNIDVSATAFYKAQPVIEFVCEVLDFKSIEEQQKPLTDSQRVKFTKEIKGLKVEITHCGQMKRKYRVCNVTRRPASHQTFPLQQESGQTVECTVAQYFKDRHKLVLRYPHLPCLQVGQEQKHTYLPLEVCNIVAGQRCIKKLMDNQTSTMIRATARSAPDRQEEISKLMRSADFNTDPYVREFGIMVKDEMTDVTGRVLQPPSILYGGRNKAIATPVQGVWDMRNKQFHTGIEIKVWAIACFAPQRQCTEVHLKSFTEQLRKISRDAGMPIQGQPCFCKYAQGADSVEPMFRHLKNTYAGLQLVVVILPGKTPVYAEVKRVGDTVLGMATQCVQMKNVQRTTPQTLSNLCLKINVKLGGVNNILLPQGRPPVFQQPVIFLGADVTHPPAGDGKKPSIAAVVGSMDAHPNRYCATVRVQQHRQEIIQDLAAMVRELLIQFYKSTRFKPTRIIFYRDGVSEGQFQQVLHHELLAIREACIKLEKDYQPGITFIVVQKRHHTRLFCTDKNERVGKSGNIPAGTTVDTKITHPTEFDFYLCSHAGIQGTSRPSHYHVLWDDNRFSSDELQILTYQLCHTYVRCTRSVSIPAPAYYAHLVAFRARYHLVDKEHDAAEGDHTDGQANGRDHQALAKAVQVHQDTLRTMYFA
AGO2 F182del, sequence (Q9UKV8 other isoform, or with tags, fused parts or gaps S387D;S824A;S828D;S831D;S834A;del182-182): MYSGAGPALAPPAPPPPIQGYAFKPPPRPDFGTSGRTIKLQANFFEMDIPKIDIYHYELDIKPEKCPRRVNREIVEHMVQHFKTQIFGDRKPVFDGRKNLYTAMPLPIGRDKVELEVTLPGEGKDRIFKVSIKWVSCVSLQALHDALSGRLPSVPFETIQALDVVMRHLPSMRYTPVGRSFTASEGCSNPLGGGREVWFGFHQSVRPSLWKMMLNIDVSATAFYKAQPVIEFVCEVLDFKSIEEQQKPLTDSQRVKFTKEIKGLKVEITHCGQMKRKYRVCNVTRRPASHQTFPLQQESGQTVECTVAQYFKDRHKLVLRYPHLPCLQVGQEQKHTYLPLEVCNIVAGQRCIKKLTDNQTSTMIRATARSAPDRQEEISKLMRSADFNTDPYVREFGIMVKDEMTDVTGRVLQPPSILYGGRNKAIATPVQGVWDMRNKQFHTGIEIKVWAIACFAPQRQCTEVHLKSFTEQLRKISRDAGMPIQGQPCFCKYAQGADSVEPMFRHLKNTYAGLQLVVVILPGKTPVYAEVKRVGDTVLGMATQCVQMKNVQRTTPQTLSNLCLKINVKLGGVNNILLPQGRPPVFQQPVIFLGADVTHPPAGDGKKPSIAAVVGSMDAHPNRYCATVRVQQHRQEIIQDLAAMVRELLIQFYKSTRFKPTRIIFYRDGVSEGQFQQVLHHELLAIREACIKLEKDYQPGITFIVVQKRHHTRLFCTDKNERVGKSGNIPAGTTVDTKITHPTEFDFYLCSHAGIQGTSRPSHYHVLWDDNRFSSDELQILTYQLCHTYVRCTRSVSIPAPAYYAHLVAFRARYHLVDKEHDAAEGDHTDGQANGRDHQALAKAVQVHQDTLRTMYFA

| Binder | binding signal [1] | binding signal [2] | binding signal [3] | binding signal [4] |
| --- | --- | --- | --- | --- |
| GCGTCTTA (ssRNA, constant regions annealed to DNA blockers; guide miR-122 5' phosphate) RNA 1: GAGUUCUACAGUCCGACGAUCCCAACGCGUCUUACACCUGGAAUUCUCGGGUGCCAA RNA 2: UGGAGUGUGACAAUGGUGUUUG DNA 1: GATCGTCGGACTGTAGAACTC DNA 2: TTGGCACCCGAGAATTCCA | 0.473 fold enrichment over input | 0.2 fold enrichment over input | 0.656 fold enrichment over input | – |
| GTGTCCTA (ssRNA, constant regions annealed to DNA blockers; guide miR-122 5' phosphate) RNA 1: GAGUUCUACAGUCCGACGAUCCCAACGUGUCCUACACCUGGAAUUCUCGGGUGCCAA RNA 2: UGGAGUGUGACAAUGGUGUUUG DNA 1: GATCGTCGGACTGTAGAACTC DNA 2: TTGGCACCCGAGAATTCCA | 0.451 fold enrichment over input | 0.158 fold enrichment over input | 0.528 fold enrichment over input | – |
| GTGTTTCA (ssRNA, constant regions annealed to DNA blockers; guide miR-122 5' phosphate) RNA 1: GAGUUCUACAGUCCGACGAUCCCAACGUGUUUCACACCUGGAAUUCUCGGGUGCCAA RNA 2: UGGAGUGUGACAAUGGUGUUUG DNA 1: GATCGTCGGACTGTAGAACTC DNA 2: TTGGCACCCGAGAATTCCA | 0.477 fold enrichment over input | 0.178 fold enrichment over input | 0.587 fold enrichment over input | – |
| ATGCCCCG (ssRNA, constant regions annealed to DNA blockers; guide miR-122 5' phosphate) RNA 1: GAGUUCUACAGUCCGACGAUCCCAACAUGCCCCGCACCUGGAAUUCUCGGGUGCCAA RNA 2: UGGAGUGUGACAAUGGUGUUUG DNA 1: GATCGTCGGACTGTAGAACTC DNA 2: TTGGCACCCGAGAATTCCA | 0.377 fold enrichment over input | 0.134 fold enrichment over input | 0.489 fold enrichment over input | – |
| GTATCCTA (ssRNA, constant regions annealed to DNA blockers; guide miR-122 5' phosphate) RNA 1: GAGUUCUACAGUCCGACGAUCCCAACGUAUCCUACACCUGGAAUUCUCGGGUGCCAA RNA 2: UGGAGUGUGACAAUGGUGUUUG DNA 1: GATCGTCGGACTGTAGAACTC DNA 2: TTGGCACCCGAGAATTCCA | 0.448 fold enrichment over input | 0.17 fold enrichment over input | 0.563 fold enrichment over input | 0.121 fold enrichment over input |
| GTGCCCTA (ssRNA, constant regions annealed to DNA blockers; guide miR-122 5' phosphate) RNA 1: GAGUUCUACAGUCCGACGAUCCCAACGUGCCCUACACCUGGAAUUCUCGGGUGCCAA RNA 2: UGGAGUGUGACAAUGGUGUUUG DNA 1: GATCGTCGGACTGTAGAACTC DNA 2: TTGGCACCCGAGAATTCCA | 0.458 fold enrichment over input | 0.188 fold enrichment over input | 0.663 fold enrichment over input | – |
| ACGCCTTG (ssRNA, constant regions annealed to DNA blockers; guide miR-122 5' phosphate) RNA 1: GAGUUCUACAGUCCGACGAUCCCAACACGCCUUGCACCUGGAAUUCUCGGGUGCCAA RNA 2: UGGAGUGUGACAAUGGUGUUUG DNA 1: GATCGTCGGACTGTAGAACTC DNA 2: TTGGCACCCGAGAATTCCA | 0.367 fold enrichment over input | 0.164 fold enrichment over input | 0.54 fold enrichment over input | – |
| GTGTTTTA (ssRNA, constant regions annealed to DNA blockers; guide miR-122 5' phosphate) RNA 1: GAGUUCUACAGUCCGACGAUCCCAACGUGUUUUACACCUGGAAUUCUCGGGUGCCAA RNA 2: UGGAGUGUGACAAUGGUGUUUG DNA 1: GATCGTCGGACTGTAGAACTC DNA 2: TTGGCACCCGAGAATTCCA | 0.467 fold enrichment over input | 0.167 fold enrichment over input | 0.565 fold enrichment over input | – |
| ACGTTCTA (ssRNA, constant regions annealed to DNA blockers; guide miR-122 5' phosphate) RNA 1: GAGUUCUACAGUCCGACGAUCCCAACACGUUCUACACCUGGAAUUCUCGGGUGCCAA RNA 2: UGGAGUGUGACAAUGGUGUUUG DNA 1: GATCGTCGGACTGTAGAACTC DNA 2: TTGGCACCCGAGAATTCCA | 0.434 fold enrichment over input | 0.184 fold enrichment over input | 0.53 fold enrichment over input | 0.195 fold enrichment over input |
| ACGTCCTG (ssRNA, constant regions annealed to DNA blockers; guide miR-122 5' phosphate) RNA 1: GAGUUCUACAGUCCGACGAUCCCAACACGUCCUGCACCUGGAAUUCUCGGGUGCCAA RNA 2: UGGAGUGUGACAAUGGUGUUUG DNA 1: GATCGTCGGACTGTAGAACTC DNA 2: TTGGCACCCGAGAATTCCA | 0.312 fold enrichment over input | 0.143 fold enrichment over input | 0.434 fold enrichment over input | – |
| ATGTTTTG (ssRNA, constant regions annealed to DNA blockers; guide miR-122 5' phosphate) RNA 1: GAGUUCUACAGUCCGACGAUCCCAACAUGUUUUGCACCUGGAAUUCUCGGGUGCCAA RNA 2: UGGAGUGUGACAAUGGUGUUUG DNA 1: GATCGTCGGACTGTAGAACTC DNA 2: TTGGCACCCGAGAATTCCA | 0.387 fold enrichment over input | 0.134 fold enrichment over input | 0.541 fold enrichment over input | – |
| GTACTTTA (ssRNA, constant regions annealed to DNA blockers; guide miR-122 5' phosphate) RNA 1: GAGUUCUACAGUCCGACGAUCCCAACGUACUUUACACCUGGAAUUCUCGGGUGCCAA RNA 2: UGGAGUGUGACAAUGGUGUUUG DNA 1: GATCGTCGGACTGTAGAACTC DNA 2: TTGGCACCCGAGAATTCCA | 0.446 fold enrichment over input | 0.161 fold enrichment over input | 0.636 fold enrichment over input | – |
